Compound activity from PubChem BioAssay.
BCLXL inh: blocks human Bcl-xL binding to Bim BH3 peptide | Q07817 | inhibition, % at 10.9 µM | 320,000 tested, 0.7% active | GST-Bcl-xL / FITC-Bim BH3 peptide fluorescence polarization;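 active means inhibition above the mean of all tested compounds plus 3 SD, cutoff set per campaign, cut at about 30% in these data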;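 further: 0% = DMSO wells and 100% = unlabeled Bim-BH3 peptide competitor; inhibitors lower millipolarization by displacing the labeled peptide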
Target sequence (Q07817 whole entry, looked up): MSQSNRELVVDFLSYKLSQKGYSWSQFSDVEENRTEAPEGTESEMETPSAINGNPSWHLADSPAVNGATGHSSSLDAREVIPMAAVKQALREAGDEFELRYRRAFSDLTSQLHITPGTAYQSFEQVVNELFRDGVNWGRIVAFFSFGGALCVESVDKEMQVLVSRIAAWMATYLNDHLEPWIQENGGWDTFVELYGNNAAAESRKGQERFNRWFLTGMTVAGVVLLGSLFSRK
Mcl1 Noxa PPI: disrupts binding of human Mcl-1 to Noxa peptide | Q07820 | inhibition, % at 21.7 µM | TR-FRET Mcl-1/Noxa peptide binding, 2 h | 220,000 tested, 1.5% active;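 active means compounds that cut the protein-peptide binding signal by more than 50% relative to plate controls in a single-dose test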;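 further: His-tagged Mcl-1 with rhodamine Noxa BH3 peptide and terbium anti-His antibody; 0% = Mcl-1 plus Noxa peptide wells and 100% = peptide-only wells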
Mcl1-Bid inh: Mcl-1/Bid interaction inhibition. inhibition, % at 21.7 µM. Q07820. AID 1021. TR-FRET Mcl-1/Bid-Dy647 peptide binding, 1536-well. 220,000 tested, 0.97% active;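 active means compounds that cut the binding signal by more than half at the single screening dose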;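 further: His-tagged Mcl-1 with europium anti-His antibody binding Bid BH3 peptide; 0% = Mcl-1 plus peptide wells and 100% = peptide-only wells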
MCL1-BIM inh: disrupts human MCL1 binding to BIM-BH3 peptide | GST-MCL1 / FITC-Bim-BH3 fluorescence polarization | inhibition, % at 10.9 µM | 320,000 tested, 0.68% active | AID 2057;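 active means inhibition above the mean inhibition of all tested compounds plus 3 SD, set per campaign, cut at about 40% in these data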;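 further: 0% = DMSO wells and 100% = unlabeled Bim-BH3 peptide control; higher means more loss of mP so more displacement of Bim peptide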
Bim-Mcl-1: human Bim-Mcl-1 interaction inhibition. Bead-based flow cytometry, Bim peptide-Mcl-1 binding. inhibition, % at 10 µM. 190,000 tested, 0.1% active. AID 1009; in the data active means inhibition above about 40%;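 further: 0% = no compound tracer wells and 100% = peptide blocker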
GLD-1 RNA inh: GLD-1-TGE RNA interaction inhibition (C. elegans); Q17339; purified GLD-1 + fluorescein TGE RNA, fluorescence polarization; inhibition, % at 5.96 µM; 320,000 tested, 0.44% active;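 active means percent inhibition above a per-plate cutoff, the plate mean of test compounds plus 3 SD, cut at about 30% in these data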;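 further: 0% = DMSO wells with GLD-1 and probe and 100% = wells lacking GLD-1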
Target sequence (Q17339 whole entry, looked up): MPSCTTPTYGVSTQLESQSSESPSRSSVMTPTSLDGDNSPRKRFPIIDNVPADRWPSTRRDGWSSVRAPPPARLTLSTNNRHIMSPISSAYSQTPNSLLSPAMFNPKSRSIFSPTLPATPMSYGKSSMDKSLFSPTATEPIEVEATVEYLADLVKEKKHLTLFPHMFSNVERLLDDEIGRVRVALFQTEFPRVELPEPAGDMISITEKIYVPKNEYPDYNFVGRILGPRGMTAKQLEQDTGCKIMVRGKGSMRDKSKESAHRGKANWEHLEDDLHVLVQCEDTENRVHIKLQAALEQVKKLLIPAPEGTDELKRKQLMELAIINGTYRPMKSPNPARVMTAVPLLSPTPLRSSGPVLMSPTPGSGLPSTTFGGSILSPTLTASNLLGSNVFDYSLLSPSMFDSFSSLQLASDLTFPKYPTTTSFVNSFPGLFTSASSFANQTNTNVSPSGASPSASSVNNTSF
* hit, by the source's call; · = no result given. Only some compounds are listed: those with a hit (about 2.3% of all), similar ones and a draw of the others.

SMILES | BCLXL inh | Mcl1 Noxa PPI | Mcl1-Bid inh | MCL1-BIM inh | Bim-Mcl-1 | GLD-1 RNA inh
c1ccc(CN=C2NN=C(c3cc4ccccc4o3)CS2)cc1 | 7.5 | 93.1* | -34.5 | 0.7 | 0.0 | -3.4
CCC(C)[C@H](NC(=O)[C@@H]1Cc2ccccc2CN1)C(=O)Nc1ccc2c(c1)OCO2 (some centres undefined) | 5.1 | · | · | 7.7 | · | -7.2
CC(/C=N\Nc1nnc2c(n1)[nH]c1c(C)cccc12)=C\c1ccco1 | 5.2 | 87.4* | 78.5* | 9.5 | 0.0 | 4.5
Cc1ccc2c(c1)c(C)c(C)n2CC(O)Cn1nc(C)c(Br)c1C (centres undefined) | 4.9 | 14.3 | -17.1 | -0.6 | 58.0* | 2.4
O=C(Nc1ccc(F)cc1)Nc1ccc([N+](=O)[O-])cn1 | 1.0 | 14.7 | 6.9 | -3.8 | -4.0 | 5.6
COC(=O)c1cc2sc(Cl)cc2n1CC(=O)Nc1ccc(OC)c(OC)c1OC | 1.6 | 5.5 | 1.4 | -2.7 | 2.0 | 6.9
Cc1nc2ccccc2n1CSc1ccccc1 | 1.9 | 7.6 | -5.6 | 3.6 | 42.0* | 3.9
NC(=O)c1ccsc1NC(=O)COC(=O)/C=C/c1ccc([N+](=O)[O-])cc1 | 0.5 | 79.5* | 45.9 | 14.7 | · | 5.8
Oc1[nH]c2ccccc2c1N=Nc1ccc(F)cc1 | -70.2 | 16.6 | -14.6 | -190.8 | 0.0 | -27.4
N#Cc1ccsc1NC(=O)CN1CCN(c2ccc(O)cc2)CC1 | 11.0 | 71.5* | -29.8 | 6.5 | -6.0 | 3.5
COc1ccc(C(=O)/C=C/c2ccc(N3CCCCC3)c([N+](=O)[O-])c2)cc1 | 4.8 | 7.8 | 100.4* | -2.8 | -3.0 | 4.9
CCCCOc1ccc2c(c1)C(=O)c1cc(O)ccc1-2 | 4.6 | 20.9 | -13.3 | 8.9 | 0.0 | 139.2*
CN(CCOC(=O)C1c2ccccc2Oc2ccccc21)C(C)(C)C | 3.4 | 11.9 | 96.6* | -0.2 | 0.0 | 6.3
COc1cccc(-c2csc(N3CCN(C(=S)Nc4cccc(Cl)c4)CC3)n2)c1 | 1.2 | -5.0 | 88.6* | 11.7 | 0.0 | 0.9
CCCOc1ccc(-c2nnc(N)s2)cc1 | -1.2 | 61.7* | -37.1 | 6.3 | -3.0 | 5.1
O=C1N=C(c2ccccc2)S/C1=C\c1cccs1 | 4.6 | 72.4* | -27.6 | 13.2 | -8.0 | -7.8
COc1ccc(CCNC(=O)CCCCCN2C(=O)c3ccccc3C2=O)cc1OC | 7.4 | 20.5 | -31.6 | 7.9 | 16.0 | 2.6
S=C(Nc1ccc2nc(-c3ccccn3)c(-c3ccccn3)nc2c1)N1CCCCCC1 | 34.9* | -2.7 | -62.1 | 41.1* | 3.0 | 14.8
COc1cccc(N2CCN(C3CC(=O)N(c4ccc(Cl)c(Cl)c4)C3=O)CC2)c1 (centres undefined) | 1.6 | 12.1 | 58.9* | 7.6 | -1.0 | 5.9
Cc1ccc(CN2C(=O)C(C)Nc3ncnc(N4CCOCC4)c32)cc1 (centres undefined) | -2.2 | · | · | -1.4 | · | -4.2
COC(=O)C1=CN(CC2CCCO2)C=C(C(=O)OC)C1c1ccsc1 (centres undefined) | 2.2 | 0.4 | 95.5* | 5.0 | 0.0 | 6.0
Cn1cc(/C=C/c2cc[n+](C)cc2)c2cc(F)ccc21 | 28.5 | · | · | 2.6 | · | 76.6*
O=C(O)C/C(=C\c1cccc(NC(=O)c2ccccc2Cl)c1)c1nc2ccccc2s1 | -7.9 | 65.1* | -20.0 | -7.0 | · | 5.2
CCOc1cc(C2CC(=O)N3CN(C4CCCCC4)CSC3=C2C#N)ccc1O (centres undefined) | 3.7 | 57.0* | -39.6 | 5.4 | -4.0 | -2.4
CC(=O)COc1ccc2c(c1C)O/C(=C\c1ccco1)C2=O | 14.2 | · | · | 19.6 | · | 5.4
SMILES | BCLXL inh | Mcl1 Noxa PPI | Mcl1-Bid inh | MCL1-BIM inh | Bim-Mcl-1 | GLD-1 RNA inh
COc1cccc(N2C(=O)CC(Nc3ccc(N4CCOCC4)cc3)C2=O)c1 (centres undefined) | 17.4 | 16.9 | -155.9 | 28.1 | -1.0 | 6.3
Cc1nc2cc(N3CCCCC3)c(NC(=O)c3ccncc3)cc2c(=O)n1Cc1ccc(Cl)cc1 | -0.9 | 10.6 | 57.2* | -1.6 | 2.0 | -0.7
Cc1ccc(C(=O)OCC(=O)Nc2ccccc2)cc1NC(=O)c1ccco1 | 0.8 | -7.1 | -10.8 | -9.2 | -7.0 | 5.5
CCOCCCNC(=O)c1c[nH]c2ccc(S(=O)(=O)Nc3cccc(OC)c3)cc2c1=O | -5.3 | 39.4 | 55.7* | -12.1 | 0.0 | -5.6
O=C1N/C(=N/Nc2ccccc2)S/C1=C\c1ccccc1 | 5.6 | 97.1* | -55.7 | 18.7 | -5.0 | -3.0
CC(=O)Nc1ccc(NC(=O)COC(=O)c2c3c(nc4ccccc24)CCN(Cc2ccccc2)C3)cc1 | 7.9 | 2.1 | -14.4 | -1.4 | -3.0 | -2.6
CNC(=S)NNC(=O)c1ccc(C(C)(C)C)cc1 | 5.8 | 2.1 | -20.8 | 7.6 | · | 8.2
Cc1ccc2c(c1)C(c1ccccc1)N(C(=O)c1cccc([N+](=O)[O-])c1)CC(=O)N2 (centres undefined) | -0.1 | · | · | 0.2 | · | -1.2
COc1cccc(C(=O)NCCCNC(=O)c2cccc(OC)c2)c1 | -4.9 | · | · | -4.1 | · | -2.9
COc1ccc(C)cc1Nc1n[n+](C)c(-c2c3ccccc3cc3ccccc23)s1 | 31.7* | · | · | 28.1 | · | 13.4
CC1(C)Cc2c(c(-c3ccco3)nc3sc4c(NCCO)ncnc4c23)CO1 | 4.2 | 54.5* | 6.2 | 0.7 | 3.0 | -1.3
COc1ccc(NC(=O)Nc2cc(C)ccc2F)cc1OC | 5.7 | 20.0 | -35.3 | 7.8 | 0.0 | 1.9
C/C(=N\NC(=O)CCc1ccc(S(=O)(=O)N2CCOCC2)cc1)c1ccc(OC(F)F)cc1 | -1.4 | 12.3 | -16.6 | 3.9 | -2.0 | 4.0
Cc1nc([N+](=O)[O-])cn1CC(=O)c1ccc(Br)cc1 | 2.0 | · | · | 4.2 | · | 3.1
O=c1[nH]cc(S(=O)(=O)c2ccccc2)[nH]1 | 4.1 | -6.9 | -37.6 | 8.3 | 0.0 | 7.8
CCN(CC)c1ccc(NC(=O)Nc2cccc(C(C)=O)c2)cc1 | 13.4 | 85.5* | -76.4 | 6.1 | 0.0 | -0.9
COc1cccc(CN2CCSCC2)c1 | 2.5 | 41.2 | 62.2* | 0.3 | 0.0 | -2.2
CCc1ccc(NC(=O)CNC(=O)[C@@H]2Cc3ccccc3CN2)cc1 | 5.0 | · | · | -1.4 | · | 9.3
COc1cc(NS(=O)(=O)c2ccc(NC(=S)NC(=O)c3sc4ccccc4c3Cl)cc2)ncn1 | 15.5 | 54.7* | -7.6 | 10.5 | -2.0 | 1.6
C[C@H](CO)N1C[C@H](C)[C@@H](CN(C)Cc2ccc(C(=O)O)cc2)Oc2ccc(NS(C)(=O)=O)cc2C1=O | · | · | · | · | · | -3.6
CCOC(=O)c1c(NC(=O)CC(C)C)sc(C(C)=O)c1C | 2.9 | -20.4 | 5.5 | 8.4 | · | 4.2
O=C1S/C(=C\C=C\c2ccco2)C(=O)N1c1ccc(O)cc1 | 5.8 | 56.4* | -16.8 | 13.3 | -3.0 | 6.1
CN(C)S(=O)(=O)n1cc(/C=C(\NC(=O)c2ccccc2Cl)C(=O)NCCCn2ccnc2)c2ccccc21 | 2.5 | · | · | 3.1 | · | -2.0
CCN(CC)c1ccc2cc(-c3nnc(-c4ccccc4)o3)c(=O)oc2c1 | -6.3 | -1.8 | 5.8 | -46.4 | -15.0 | -140.1
